Many of the other results were omitted from the sample, so hits are more common in it than they were.
AmpC inh no detg – inhibitors of E. coli AmpC beta-lactamase without detergent; P00811; AmpC nitrocefin hydrolysis, absorbance 480 nm, 0.0001% Triton; Potency, µM (highest dose often 57.1 µM), for inactives: at the top dose activity change, negative = inhibition, most hits filed as inhibitors; actives 0.52% (n = 330,000); AID 485341;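 note: potency is the fitted concentration of half-maximal effect; plate controls were no compound for no effect and no enzyme for full effect; nearly all actives have a fitted effect of over 20% in size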
Target sequence (P00811 whole entry, looked up): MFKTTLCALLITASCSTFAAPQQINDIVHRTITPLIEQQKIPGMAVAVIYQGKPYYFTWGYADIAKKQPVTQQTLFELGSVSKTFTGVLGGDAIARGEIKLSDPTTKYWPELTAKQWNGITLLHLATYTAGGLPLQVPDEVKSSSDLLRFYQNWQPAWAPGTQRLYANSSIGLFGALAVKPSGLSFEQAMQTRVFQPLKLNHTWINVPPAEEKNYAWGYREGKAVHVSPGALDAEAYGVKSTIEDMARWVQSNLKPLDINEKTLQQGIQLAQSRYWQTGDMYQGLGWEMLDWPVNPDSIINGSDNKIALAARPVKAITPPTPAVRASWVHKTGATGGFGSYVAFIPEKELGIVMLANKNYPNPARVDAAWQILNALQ
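20 mM phosphate pH 7.0 + 0.01% (detergent screen) or 0.0001% Triton X-100; 5.3 nM AmpC reagent; cpd preinc 15 min RT; nitrocefin (800 uM stock) to start; A480 q20 s × 4 min; Activity was normalised to no-enzyme and no-compound control wells.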
AmpC detergent – AmpC beta-lactamase inhibition with detergent present | P00811 | AmpC hydrolysis of nitrocefin, absorbance 480 nm, 0.01% Triton | Potency, µM (series often up to 114 µM), inactives show at the highest dose activity change, negative = inhibition, most hits filed as inhibitors | actives 0.041% (n = 370,000);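 note: potency is the fitted concentration of half-maximal effect; 0% = no-compound wells and -100% = no-enzyme wells; nearly all actives have a fitted effect of over 25% in size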
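20 mM phosphate pH 7.0 + 0.01% (detergent screen) or 0.0001% Triton X-100; 5.3 nM AmpC reagent; cpd preinc 15 min RT; nitrocefin (800 uM stock) to start; A480 q20 s × 4 min; Activity was normalised to no-enzyme and no-compound control wells.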
NS1 function inh – blocks influenza NS1 protein function; Potency, µM (titrated, usually from 46.1 µM), for the others: top-dose activity, positive = more growth; actives 0.4% (n = 270,000); calls by dose curve; note: potency is the fitted concentration of half-maximal effect; actives are rising curves; nearly all actives have a fitted effect of over 50% in size
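S. cerevisiae expressing influenza A NS1, grown in glucose, washed, then diluted 1:100 into pH 6.0 -URA galactose medium with 23 nl compound. Growth recovery read as OD600; NS1-free strain serves as control.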
Cycloheximide cs – counter-screen hit for Shiga toxin inhibitors, cycloheximide. cell reporter, cycloheximide protein synthesis inhibition counterscreen. max response, %. actives 12% (n = 300,000); in the data active = max response mostly above about 13%, no sharp cut-off; inactive = mostly below about 14%; note: read at 38.3 µM for the half of the compounds with a filed dose; 0% is about no effect
Shiga inhibitor – Shiga toxin inhibition; Vero cells, Shiga toxin protein synthesis inhibition reporter; inhibition, % at 38.7 µM; AID 2315; actives 9.2% (n = 290,000); in the data active = inhibition mostly above about 28%, no sharp cut-off; inactive = mostly below about 43%; note: 0% is about no effect
Starred values were filed as active, the others as inactive; i = inactive; ? = inconclusive; . = no result shown; + = active, no number; [ ] = another dose, or the depositor's remark. Unless noted, calls come from the whole dose curve; as a rule, active = well fitted curve in the direction sought with a large enough effect; inconclusive = small, poorly fitted or top-dose-only effect, or another doubt; inactive = no such curve, though single readings can be large; an effect the other way counts as inactive or inconclusive.

SMILES	AmpC inh no detg	AmpC detergent	NS1 function inh	Cycloheximide cs	Shiga inhibitor
CC#CCc1cc2ccccc2c(=O)o1	-20%	-1%	5%	5.2*	12
O=C(N/N=C/c1ccc(Br)o1)c1ccc2c(c1)OCCO2	-33%	-9%	-40%	57*	101*
COc1ccc(C(=O)Nc2ccccc2C(=O)N/N=C/c2ccco2)cc1	-42%	2%	9%	41*	55*
COc1ccc(Cl)cc1NC(=O)COc1ccc(S(=O)(=O)N2CCOCC2)cc1C	-19%	28µM*	4%	-6	-12
CCOC(=O)CSc1nc(N)c2c3c(sc2n1)CCCC3	5%	?	-1%	25*	51
Nc1ccccc1Nc1ccccc1	-17%	-7%	-57%	-4	-2
O=C(NNC(=O)c1ccc[nH]1)Nc1cc(Cl)cc(Cl)c1	-40%	-4%	4%	15*	31
COc1cccc(C2CC(c3ccc(NS(C)(=O)=O)cc3)=NN2C(=O)c2ccccc2)c1OC (stereo not drawn)	4%	3%	.	51*	134*
O=[N+]([O-])c1ccc2c(c1)ncn2-c1ccccc1	-33%	?	-1%	14	19
O=C1C(=O)N(CCCn2ccnc2)C(c2ccccn2)/C1=C(/O)c1ccccc1 (stereo not drawn)	-17%	?	8%	-7	-9
CCn1c(O)c(/C=C2\C=Nc3ccccc32)sc1=O	-15%	?	5%	34*	78*
O=C(CSCc1ccc(F)cc1)NC1CCCC1	1%	?	-1%	26*	37*
CC(=O)C1=C(O)C(=O)N(c2ccc(Br)cc2)C1c1ccccc1[N+](=O)[O-] (stereo not drawn)	-16%	-7%	14%	-2	-2
O=C(Nc1cccc(C(=O)N2CCCCC2)c1)c1ccccc1Br	2%	?	4%	-1	2
CC(=O)/C(C#N)=C1\NC(=O)C(Cc2ccccc2C)S1 (stereo not drawn)	-35%	6%	-6%	16*	27
Cc1c(NS(C)(=O)=O)cccc1-c1nc2cccnc2s1	-5%	3%	-4%	32*	154*
O=C(COC(=O)c1cccc([N+](=O)[O-])c1)NCc1ccc2c(c1)OCO2	-35%	-5%	4%	-5	-11
CCC(CC)C(=O)OCC(=O)Nc1cccc([N+](=O)[O-])c1	-1%[2.29 µM]	0%	-4%	15*	37*
Brc1ccccc1/C=N/Nc1ccccn1	-54%	-5%	.	24*	51*
CCOc1ccc(NC(=O)c2ccco2)cc1	-8%	-4%	-1%	30*	47*
CCN1C/C(=C/c2ccc(OC)c(O)c2)C(=O)/C(=C/c2ccc(OC)c(O)c2)C1	-11%	-11%	.	-4	-24
Cc1ccc2nc(CCCc3nc4ccc(C)cc4[nH]3)[nH]c2c1	-44%	?	5%	-1	2
Fc1ccccc1/C=N/Nc1ncnc2ccccc12	0%	?	.	41*	52
CC(=O)C[C@@H](O)CC(=O)[C@@H]1OC(=O)[C@H](C)CCCCc2ccccc21	0%	.	.	.	.
COc1ccc(-c2ccc(-c3noc(-c4cc(OC)cc(OC)c4)n3)c(OC)n2)cc1	.	21%	.	.	.
SMILES	AmpC inh no detg	AmpC detergent	NS1 function inh	Cycloheximide cs	Shiga inhibitor
COc1ccc(CNC(=O)c2sc3nc4c(c(C(F)(F)F)c3c2N)CCC4)cc1	-22%	-7%	21%	-2	10
Cc1ccc2nc(NCc3ccccc3)c(C=NCc3cccnc3)c(=O)n2c1	-12%	5%	-39%	14*	30*
CCCSc1nc2c(c(=O)n(C)c(=O)n2C)n1C	-9%	-13%	0%	-4	11
CCCc1nc2ccccc2c(=O)n1N	-14%	1%	3%	-3	-4
COCCNC(=O)c1ccc2c(c1)N(Cc1ccc(C(F)(F)F)cc1)C(=O)c1ccccc1S2	.	9%	.	.	.
CCCC(=O)Nc1ccc2c(c1)COC2=O	-18%	1%	5%	6	25

Screening data as filed in PubChem.
